Most compounds without a hit are left out; they make up all but 8.6% or so of the library.
Marburg entry: inhibitors of Marburg virus binding or entry into cells. Potency, µM (doses to about 49.2 µM), most hits filed as inhibitors. AID 720532. 6.5% of 18,000 active. Marburg virus pseudotype entry/binding inhibition, cell-based
LASV entry inh: blocks Lassa virus binding or cell entry; Lassa virus pseudotyped entry inhibition, cell-based qHTS; Potency, µM (top dose mostly 49.2 µM), most hits filed as inhibitors; 4.1% of 18,000 active
Numbers stand for hits; 0 = inactive; ? = inconclusive; [ ] = another dose, or the depositor's remark. The call rests on the fitted dose curve; tested in HEK293 cells.

SMILES | Marburg entry | LASV entry inh
O=C(c1ccccc1)[C@@H]1O[C@@H]1c1ccccc1 | 0[8.59 µM] | 0[8.59 µM]
COC(=O)c1ccc(CN2C(=O)[C@@]3(CC(C)=CC[C@@H](C)O3)c3ccccc32)cc1 | 0[8.59 µM] | 0[8.59 µM]
NC(=Nc1ccccc1)NC(=O)c1nc(Cl)c(N)nc1N | ? | 0
COC(=O)[C@@]1(C=C2c3ccc(F)cc3[C@@H](OC)[C@@H]2C)[C@@H]2C=CC[C@@H]21 | ? | 0[8.59 µM]
COc1ccc2[nH]cc(CCNc3ncncc3-c3ccc(N(C)C)cc3)c2c1 | 15.8µM | 0
